In PubChem BioAssay (NCATS):
Results filed as inconclusive are left out. A number with no mark means an inactive call. Active and inactive are the calls of the source. Calls come from the whole dose curve.

The compounds below were run against Thyroid hormone receptor beta (Homo sapiens) (UniProt P10828) (assay: qHTS assay for small molecule agonists of thyroid hormone receptor beta signaling (AID 588545)). Settings: TR-UAS-bla GripTite HEK 293, beta-lactamase ratio, agonist mode, 18 h, percent of T3 response, DMSO as zero; series mostly up to 76.7 µM; activation: at the top concentration.
Thyroid hormone receptor beta (Homo sapiens), sequence (P10828 whole entry, looked up): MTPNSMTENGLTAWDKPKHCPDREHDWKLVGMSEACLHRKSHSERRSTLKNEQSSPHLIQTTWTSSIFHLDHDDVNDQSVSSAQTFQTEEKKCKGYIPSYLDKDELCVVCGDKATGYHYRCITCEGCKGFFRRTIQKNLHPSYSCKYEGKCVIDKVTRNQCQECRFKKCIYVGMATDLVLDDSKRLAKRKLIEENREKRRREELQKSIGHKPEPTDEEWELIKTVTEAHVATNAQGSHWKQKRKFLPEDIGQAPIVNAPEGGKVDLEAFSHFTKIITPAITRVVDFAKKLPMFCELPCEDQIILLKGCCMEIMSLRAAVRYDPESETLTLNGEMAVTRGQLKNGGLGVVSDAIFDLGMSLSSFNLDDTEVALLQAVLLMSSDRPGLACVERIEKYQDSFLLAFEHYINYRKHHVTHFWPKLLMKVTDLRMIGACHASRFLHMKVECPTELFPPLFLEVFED
Description: NIH Chemical Genomics Center [NCGC]
U.S. Environmental Protection Agency [EPA]
National Institutes of Environmental Health Sciences [NIEHS]
National Toxicology Program [NTP]
Thyroid hormone receptor (TR) belongs to nuclear hormone receptor superfamily. There are two subtypes for TR: TR-alpha and TR-beta. TR-beta plays a major role in regulating plasma cholesterol levels and it mediates the biological activities of thyroid hormone. Screening environmental chemicals on TR-beta signaling will provide important information for the mechanism of compound action.
NCGC Assay Protocol Summary
Using a beta-lactamase reporter-gene under control of the TR response element, a cell-based assay [GeneBLAzer TR-UAS-bla-GripTite assay developed by Invitrogen] was used to measure TR-beta signaling in agonist mode. TR-UAS-bla-GripTite HEK 293 cells were used with assay medium containing 2% charcoal/dextran FBS, 0.1 mM NEAA and 1 mM sodium pyruvate. The assay was performed in clear bottom black Greiner 1536-well plates. T3 was used as a positive control in the screen. Library compounds were measured for their ability to stimulate the reporter gene activity. Compounds were screened in a titration series in 1536-well format. The fluorescence intensity (405 nm excitation, 460/530 nm emission) was measured using an EnVision plate reader. Data was normalized relative to T3 control (10 nM, 100%), and DMSO only wells (basal, 0%). Concentration-response titration points for each compound were fitted to the Hill equation yielding concentrations of half-maximal stimulation (EC50) and maximal response (efficacy) values.
qHTS protocol for TR-beta beta-lactamase assay in agonist mode
[Step] [Parameter] [Value] [Description]
1. Reagent; 6 uL; 2500 cells/well
2. Incubation; 37 C for 4 hrs
- Dose response; start 3.8 uM, 1:3 dilutions, duplicates in first column
- Two columns of each 10 and 0.4 nM (finals) concentrations.
5. Incubation; 37 C for 18 hrs
6. Detection reagent; 1 uL of CCF4-dye
7. Incubation; RT for 2 hrs
8. Detection; Fluorescence; Envision plate reader
C=CCc1ccc2c(c1)OCO2 was tested, and the “activation” value was -3.67%.
CCC(=O)Nc1ccc(Cl)c(Cl)c1 was tested, and the “activation” value was -4.76%.
In the case of C=C(Cl)Cl, the “activation” value is reported as -31%.
In the case of COC1=CC(=O)OC(CCc2ccccc2)C1 (stereo not given), the “activation” value is reported as -30%.
CC(C)(C)C(=O)C(Oc1ccc(Cl)cc1)n1cncn1 (stereo not given) was tested, and the “activation” value was 1.47%.
In the case of Clc1cccc(C(Cl)(Cl)Cl)n1, the “activation” value is reported as -21.1%.
COc1ccc(N)cc1 was tested, and the outcome was “inactive”.
In the case of Cc1cccc(C#N)c1, the “activation” value is reported as 16.9%.
With CN=C=S the “activation” value was -16%.
In the case of CCCCSP(=O)(SCCCC)SCCCC, the “activation” value is reported as 7.11%.
With CCCC(=O)Cl the “activation” value was -4.42%.
In the case of Oc1ccc(Cl)cc1Cl, the outcome is reported as “inactive”.
For O=NN(c1ccccc1)c1ccccc1, the outcome was “inactive”.
[O-][Br+2]([O-])O was tested, and the outcome was “inactive”.
For Clc1ccc2ccccc2c1, the “activation” value was -17.3%.
C=CC1CC=CCC1 (stereo not given) was tested, and the “activation” value was 0.552%.
For CCCCCCCCCc1ccc(O)cc1, the “activation” value was 4.84%.
With CC(C)(C)OO the outcome was “inactive”.
In the case of Cc1ccccc1N, the “activation” value is reported as 8.39%.
With CC(C)N1C(=O)c2ccccc2NS1(=O)=O the “activation” value was 4.7%.
With O=NN(CCO)CCO the “activation” value was -25.4%.
Nc1ccc(Br)cc1 was tested, and the “activation” value was -3.88%.
For CC(C)(C)OOC(C)(C)C, the “activation” value was -13.5%.
With CCNc1nc(Cl)nc(NC(C)C)n1 the outcome was “inactive”.
With O=C(O)C1C2CCC(O2)C1C(=O)O (stereo not given) the “activation” value was 11.8%.
With BrCCBr the outcome was “inactive”.
With CC(=O)[O-].CC(=O)[O-].O.O.O.[Pb+2] the outcome was “inactive”.
With CCCCOCCOP(=O)(OCCOCCCC)OCCOCCCC the “activation” value was -5.95%.
In the case of N#Cc1c(Cl)cccc1Cl, the “activation” value is reported as 9.24%.
With O=[N+]([O-])c1cccc2ccccc12 the outcome was “inactive”.
For CNC(=O)Oc1ccccc1OC(C)C, the “activation” value was -13.9%.
In the case of COC1=CC(=O)O[C@@H](/C=C/c2ccc3c(c2)OCO3)C1, the “activation” value is reported as -10.9%.
In the case of C=C(C)C(=O)OCC1CO1 (stereo not given), the “activation” value is reported as -11.4%.
For CC(C)Nc1nc(Cl)nc(NC(C)C)n1, the “activation” value was -5.49%.
For COP(=S)(OC)Oc1ccc([N+](=O)[O-])cc1, the outcome was “inactive”.
CCOc1ccc(N)cc1 was tested, and the “activation” value was -9.95%.
Nc1ccccc1Cl was tested, and the “activation” value was -0.484%.
In the case of Brc1ccccc1, the outcome is reported as “inactive”.
For CCOCN(C(=O)CCl)c1c(C)cccc1CC, the outcome was “inactive”.
In the case of Clc1nc(Cl)nc(Cl)n1, the “activation” value is reported as -1.13%.
